According to the supplement of paper PMC13380429:

System: Vero E6 infected with SARS-CoV-2
Assay: inhibition of SARS-CoV-2 cytopathic effect; higher = more antiviral protection, active = above 15
Conditions: 48 h

Measured: inhibition of SARS-CoV-2 cytopathic effect

CCC[C@@H]1CC2=CC(=O)CC[C@]2(C)[C@H]2CC[C@@]3(C)[C@@H](CC[C@@]3(O)CCC(=O)O)[C@H]12
inactive: 1 nM 1.5% | 100 nM 3.45% | 833.33 nM -4.91% | 10000 nM 1.68%
active: 8.33 nM 15.1%

Cc1cccc(NC(=O)CN2CCC(c3ccccn3)CC2)c1
inactive: 1 nM 1.23% | 8.33 nM 1.06% | 100 nM -0.12% | 833.33 nM 0% | 10000 nM 3.09%

CC(C)(C)[C@]1(O)CCN2C[C@H]3c4ccccc4CCc4cccc(c43)[C@@H]2C1 [butaclamol]
inactive: 1 nM 1.69% | 8.33 nM 1.31% | 100 nM 0.21% | 833.33 nM 1.72% | 10000 nM -3.01%

Nc1ccn([C@@H]2O[C@H](CO)[C@@H](O)C2(F)F)c(=O)n1 [gemcitabine]
inactive: 1 nM 1.67% | 8.33 nM 2.4% | 100 nM -0.88% | 833.33 nM -3.94% | 10000 nM 3.81%

CC[C@H](CC[C@@H](C)[C@H]1CC[C@H]2[C@@H]3CC=C4C[C@@H](O)CC[C@]4(C)[C@H]3CC[C@]12C)C(C)C [beta-Sitosterol]
inactive: 1 nM 0.66% | 8.33 nM 2.31% | 100 nM 1.23% | 833.33 nM -2.15% | 10000 nM -1.08%

CC(C)NCC(O)COc1cccc2[nH]ccc12 (stereo not given) [pindolol]
inactive: 1 nM -3.04% | 8.33 nM 0.875% | 100 nM 0.95% | 833.33 nM -0.725% | 10000 nM -1.61%

C[C@H](Oc1ccc(S(C)(=O)=O)cc1C(=O)N1CCN(c2ncc(C(F)(F)F)cc2F)CC1)C(F)(F)F [bitopertin]
inactive: 1 nM 1.07% | 8.33 nM 0.78% | 100 nM 1.93% | 833.33 nM 0.34% | 10000 nM -3.97%

CNC1CC(c2ccc(Cl)c(Cl)c2)c2ccccc21 (stereo not given) [indatraline]
inactive: 1 nM -0.39% | 8.33 nM 0.4% | 100 nM 0.7% | 833.33 nM -3.42% | 10000 nM -10.8%

O=C(Nc1ccc(C(F)(F)F)cn1)N1CCN(c2ncccc2C(F)(F)F)CC1
inactive: 1 nM -2.83% | 8.33 nM 0.93% | 100 nM 1.25% | 833.33 nM 1.49% | 10000 nM -0.71%

CC(=O)c1ccc2c(c1)[C@H](NC(=O)c1ccc(F)c(Cl)c1)[C@H](O)C(C)(C)O2 [tonabersat]
inactive: 1 nM -2.31% | 8.33 nM -1.2% | 100 nM -0.8% | 833.33 nM 1.11% | 10000 nM -2.32%

C[C@]12CCC(=O)C=C1CC[C@@H]1[C@@H]2[C@@H](O)C[C@@]2(C)[C@H]1CC[C@]2(O)C(=O)CO [hydrocortisone]
inactive: 1 nM -3.82% | 8.33 nM -3.12% | 100 nM -3.55% | 833.33 nM -4.8% | 10000 nM -3.51%

C[N+]1(C)[C@@H]2C[C@@H](OC(=O)[C@H](CO)c3ccccc3)C[C@H]1[C@@H]1O[C@@H]12 [methscopolamine]
inactive: 1 nM -1.29% | 8.33 nM -0.27% | 100 nM 1.56% | 833.33 nM 0.62% | 10000 nM 1.83%

CC(C)(C)NC(=O)[C@@H]1C[C@@H]2CCCC[C@@H]2CN1C[C@@H](O)[C@H](Cc1ccccc1)NC(=O)[C@H](CC(N)=O)NC(=O)c1ccc2ccccc2n1 [saquinavir]
inactive: 1 nM -9.33% | 8.33 nM -7.46% | 100 nM -1.46% | 833.33 nM -6.25% | 10000 nM -22%

Cc1nc(Nc2cnn(C3CCNCC3)c2)nc2c1N(C)C(=O)c1cc3ccccc3cc1N2C
active: 10000 nM 48.4%
inactive: 1 nM 2.64% | 8.33 nM -1.33% | 100 nM -2.15% | 833.33 nM 1.63%

Cc1cc(CC(=O)O)n(C)c1C(=O)c1ccc(Cl)cc1 [zomepirac]
inactive: 1 nM -4.55% | 8.33 nM -6.14% | 100 nM -5.66% | 833.33 nM -0.27% | 10000 nM -0.22%

CC(C)c1cccc2c(-c3ccccc3)cc(-c3ccc(-c4ccc(C(=O)O)cc4)[nH]3)nc12
inactive: 1 nM 5.04% | 8.33 nM 4.89% | 100 nM 3.09% | 833.33 nM 5.27% | 10000 nM 3.56%

Cn1c(=O)c2c(ncn2CC(O)CO)n(C)c1=O (stereo not given) [dyphylline]
inactive: 1 nM 1.96% | 8.33 nM -3.64% | 100 nM 0.25% | 833.33 nM 1.93% | 10000 nM -0.77%

CC(C)(Oc1ccc(Cl)cc1)C(=O)N1CSCC1C(=O)O (stereo not given) [timofibrate]
inactive: 1 nM 1.85% | 8.33 nM 4.22% | 100 nM 2.73% | 833.33 nM -9.25% | 10000 nM 3.42%

O=S(=O)(Cc1ccccc1)Nc1ccc(-c2ccc3c(cnn3-c3ccc(F)cc3)c2)c(C(F)(F)F)c1
inactive: 1 nM 0.84% | 8.33 nM 1.44% | 100 nM -0.94% | 833.33 nM 2.01% | 10000 nM -3.81%

COc1ccc(/C=C\c2cc(OC)c(OC)c(OC)c2)cc1OP(=O)(O)O [fosbretabulin]
inactive: 1 nM 0.43% | 8.33 nM 0.77% | 100 nM -1.34% | 833.33 nM -0.84% | 10000 nM -0.38%

NC(=O)NCCN1CCN(c2cccc(C(F)(F)F)c2)CC1 [fluprazine]
inactive: 1 nM 1.46% | 8.33 nM 1.13% | 100 nM -1.67% | 833.33 nM -1.94% | 10000 nM -2.06%

CCOC(=O)[C@@]1(CCCCCCOc2ccc(Cl)cc2)CO1 [etomoxir]
inactive: 1 nM -0.23% | 8.33 nM -0.29% | 100 nM 1.79% | 833.33 nM 2.79% | 10000 nM -4.51%

CS(=O)(=O)Oc1ccc2c(NC(N)=O)c(C(=O)c3ccc(Cl)cc3Cl)oc2c1 [lirimilast]
inactive: 1 nM -4.96% | 8.33 nM -9.08% | 100 nM -8.83% | 833.33 nM -12.5% | 10000 nM -5.64%

CC(C)[C@H](N)C(=O)OCCOCn1cnc2c(=O)nc(N)[nH]c21 [valaciclovir]
inactive: 1 nM 0.01% | 8.33 nM 0.27% | 100 nM 1.58% | 833.33 nM 0.1% | 10000 nM -2.93%

CC(=O)Nc1ccc(CC(=O)O)cc1 [actarit]
inactive: 1 nM 1.96% | 8.33 nM -0.52% | 100 nM 0.35% | 833.33 nM -0.15% | 10000 nM -0.41%

COc1cc(-n2c(=S)[nH]c3ccccc3c2=O)c(Cl)cc1Cl [mdivi-1]
inactive: 1 nM 0.74% | 8.33 nM 0.3% | 100 nM -0.2% | 833.33 nM -0.45% | 10000 nM -1.37%

N=C(N)NC(=O)c1cnn(-c2cccc3ncccc23)c1C1CC1 [zoniporide]
inactive: 1 nM -0.05% | 8.33 nM 3.39% | 100 nM 1.14% | 833.33 nM 3.55% | 10000 nM -1.51%

Oc1ccc(-c2c(-c3ccccc3)nn3c(C(F)(F)F)cc(C(F)(F)F)nc23)cc1
inactive: 1 nM 0.08% | 8.33 nM 0.21% | 100 nM -0.05% | 833.33 nM -1.7% | 10000 nM 11.9%

CC1(C)[C@@H](O)CC[C@]2(C)[C@H]3C(=O)C=C4[C@@H]5C[C@@](C)(C(=O)O)CC[C@]5(C)CC[C@@]4(C)[C@]3(C)CC[C@@H]12 [enoxolone]
inactive: 1 nM -3.08% | 8.33 nM -3.58% | 100 nM -1.05% | 833.33 nM 2.65% | 10000 nM -0.55%

CO/N=C1\C[C@]2(C[C@@H]3C[C@@H](C/C=C(\C)C[C@@H](C)/C=C/C=C4\CO[C@@H]5[C@H](O)C(C)=C[C@@H](C(=O)O3)[C@]45O)O2)O[C@H](/C(C)=C/C(C)C)[C@H]1C [moxidectin]
inactive: 1 nM -5.37% | 8.33 nM -7.08% | 100 nM -3.57% | 833.33 nM -4.07% | 10000 nM 2.53%

C[N+]1(C)CCCC(OC(=O)C(O)(c2ccccc2)c2ccccc2)C1 (stereo not given) [mepenzolate]
inactive: 1 nM -0.21% | 8.33 nM -0.16% | 100 nM -3.53% | 833.33 nM 0.26% | 10000 nM 0.49%

Nc1nc(=O)c2c([nH]1)NCC(CNc1ccc(C(=O)N[C@@H](CCC(=O)O)C(=O)O)cc1)N2C=O (stereo not given in full) [leucovorin]
inactive: 1 nM -3.4% | 8.33 nM -3.52% | 100 nM -0.89% | 833.33 nM 1.42% | 10000 nM -0.745%

CCOC(=O)[C@@H](N)CCC(=O)N[C@@H](CSCc1ccccc1)C(=O)N[C@@H](C(=O)OCC)c1ccccc1 [ezatiostat]
inactive: 1 nM -0.49% | 8.33 nM 0.28% | 100 nM 1.7% | 833.33 nM 2.71% | 10000 nM 0.41%

O=C([O-])c1ccccn1.O=C([O-])c1ccccn1.O=C([O-])c1ccccn1.[Cr+3] [chromium-picolinate]
inactive: 1 nM 0.6% | 8.33 nM 3.76% | 100 nM 1.3% | 833.33 nM -3.86% | 10000 nM 0.6%

Cc1ccc(N(CC2=NCCN2)c2cccc(O)c2)cc1 [phentolamine]
inactive: 1 nM -1.41% | 8.33 nM 0.07% | 100 nM -0.25% | 833.33 nM 1.86% | 10000 nM -4.23%

CC(C)(C)NC[C@H](O)c1ccc(O)cc1Cl [meluadrine]
inactive: 1 nM -1.16% | 8.33 nM 1.91% | 100 nM 1.61% | 833.33 nM -2.53% | 10000 nM -3.94%

COc1ccc(C2CC(c3c(O)cc(C)oc3=O)=NCCS2)c(OC)c1 (stereo not given)
inactive: 1 nM 0.21% | 8.33 nM 3.01% | 100 nM -2.07% | 833.33 nM -0.81% | 10000 nM -8.62%
